Results from PubChem BioAssay (NCI).
Compounds without any hit were thinned out: in the full panel of roughly 83,000, 20% have a hit.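 Testing used 96-well plates and a 48-hour single-concentration exposure. Example: -40 means 40% of the starting cells died.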 Activity calls are given as the source filed them. How the source made its calls: active means growth percent below 10; inactive means the rest.

Legend:
Assay in all cases: NCI-60 one-dose screen, 48 h (100 = growth as untreated, 0 = no growth, -100 = all killed)
Settings in all cases: 10 µM
RPMI-8226 leukemia = test system: RPMI-8226 leukemia
OVCAR-8 ovarian = test system: OVCAR-8 ovarian
OVCAR-5 ovarian = test system: OVCAR-5 ovarian
OVCAR-4 ovarian = test system: OVCAR-4 ovarian
SK-OV-3 ovarian = test system: SK-OV-3 ovarian
IGROV1 ovarian = test system: IGROV1 ovarian
HS 578T breast = test system: HS 578T breast
NCI/ADR-RES ovarian = test system: NCI/ADR-RES ovarian
T-47D breast = test system: T-47D breast
OVCAR-3 ovarian = test system: OVCAR-3 ovarian

Measured: growth

COc1cc(-c2cc(/C=C/C(=O)c3ccc(Cl)c(Cl)c3)[nH]n2)cc(OC)c1OC
inactive: OVCAR-8 ovarian 77.8% | OVCAR-5 ovarian 81.9% | OVCAR-4 ovarian 77.4% | SK-OV-3 ovarian 97.3% | IGROV1 ovarian 108% | HS 578T breast 90.1% | NCI/ADR-RES ovarian 75.1% | T-47D breast 37%
active: RPMI-8226 leukemia -20.3%

NC(=O)CC1(c2ccccc2)CCCCC1
inactive: RPMI-8226 leukemia 99.1% | OVCAR-8 ovarian 107% | OVCAR-5 ovarian 111% | OVCAR-4 ovarian 103% | SK-OV-3 ovarian 103% | OVCAR-3 ovarian 103% | HS 578T breast 115% | NCI/ADR-RES ovarian 107% | T-47D breast 97.5%

CNc1ccc(CSc2ccc(C)cc2)cc1
inactive: RPMI-8226 leukemia 20.8% | OVCAR-8 ovarian 91.1% | OVCAR-5 ovarian 101% | OVCAR-4 ovarian 34% | IGROV1 ovarian 78.6% | OVCAR-3 ovarian 90.6% | HS 578T breast 95.8% | NCI/ADR-RES ovarian 92.1% | T-47D breast 64.5%

O=C(Cc1csc2nc(-c3ccc(Cl)cc3)cn12)N/N=C/c1ccccc1O
inactive: RPMI-8226 leukemia 23.6% | OVCAR-8 ovarian 41.6% | OVCAR-5 ovarian 58.2% | OVCAR-4 ovarian 43.2% | SK-OV-3 ovarian 52.7% | IGROV1 ovarian 11.7% | NCI/ADR-RES ovarian 41.3% | T-47D breast 57.7%

O=S(=O)(NCCNc1nccc(-c2c(-c3ccc(F)cc3)nc3sccn23)n1)c1ccc2ccccc2c1
inactive: RPMI-8226 leukemia 60.2% | OVCAR-8 ovarian 69.6% | OVCAR-5 ovarian 130% | OVCAR-4 ovarian 96.2% | SK-OV-3 ovarian 85.2% | IGROV1 ovarian 49.4% | HS 578T breast 111% | NCI/ADR-RES ovarian 84.4% | T-47D breast 61.9%

C[N+](C)(C)c1ncnc2nc[nH]c12
inactive: RPMI-8226 leukemia 103% | OVCAR-8 ovarian 102% | OVCAR-5 ovarian 80.3% | OVCAR-4 ovarian 103% | SK-OV-3 ovarian 97.3% | OVCAR-3 ovarian 112% | HS 578T breast 101% | NCI/ADR-RES ovarian 94.1% | T-47D breast 91.7%

COc1cc(-c2cc(/C=C3\C(=O)Nc4cc(Cl)ccc43)[nH]n2)cc(OC)c1OC
active: RPMI-8226 leukemia -28% | IGROV1 ovarian 4.31%
inactive: OVCAR-8 ovarian 23.9% | OVCAR-5 ovarian 65% | OVCAR-4 ovarian 19% | SK-OV-3 ovarian 74.2% | HS 578T breast 12.6% | NCI/ADR-RES ovarian 10.2% | T-47D breast 24.9%

O=[N+]([O-])c1ccc(Oc2cc(Cl)c(Cl)cc2Cl)c(C(F)(F)F)c1
inactive: RPMI-8226 leukemia 97.3% | OVCAR-8 ovarian 97.8% | OVCAR-5 ovarian 87% | OVCAR-4 ovarian 93.8% | SK-OV-3 ovarian 103% | IGROV1 ovarian 96.5% | HS 578T breast 104% | NCI/ADR-RES ovarian 109% | T-47D breast 107%

c1ccc2c(-c3nc(N4CCOCC4)c4c5c(sc4n3)CCCCCC5)cccc2c1
inactive: RPMI-8226 leukemia 112% | OVCAR-8 ovarian 101% | OVCAR-5 ovarian 103% | OVCAR-4 ovarian 106% | SK-OV-3 ovarian 111% | IGROV1 ovarian 112% | HS 578T breast 104% | NCI/ADR-RES ovarian 109% | T-47D breast 95%

Nc1ccc2c(c1)C1(CCC2)NC(=O)NC1=O (centres undefined)
inactive: RPMI-8226 leukemia 98.4% | OVCAR-8 ovarian 100% | OVCAR-5 ovarian 92.8% | OVCAR-4 ovarian 106% | SK-OV-3 ovarian 109% | OVCAR-3 ovarian 110% | HS 578T breast 103% | NCI/ADR-RES ovarian 108% | T-47D breast 96.3%

Nc1nc(N)c2c(ccc3nccc32)[nH]1
inactive: RPMI-8226 leukemia 43.2% | OVCAR-8 ovarian 26.2% | OVCAR-5 ovarian 65.2% | OVCAR-4 ovarian 66.1% | SK-OV-3 ovarian 58.8% | OVCAR-3 ovarian 75.5% | HS 578T breast 89.5% | NCI/ADR-RES ovarian 53.1% | T-47D breast 73%

S=c1[nH]ccn1-c1c(Cl)cccc1Cl
inactive: RPMI-8226 leukemia 89% | OVCAR-8 ovarian 103% | OVCAR-5 ovarian 107% | OVCAR-4 ovarian 97.1% | SK-OV-3 ovarian 102% | OVCAR-3 ovarian 111% | HS 578T breast 109% | NCI/ADR-RES ovarian 102% | T-47D breast 91.2%

N=C1c2nc3n(c2C(=O)c2nc4n(c21)CCCC4)CCCC3
active: OVCAR-5 ovarian -57.8% | HS 578T breast -28.7%
inactive: RPMI-8226 leukemia 82.2% | OVCAR-8 ovarian 91.5% | OVCAR-4 ovarian 96.2% | SK-OV-3 ovarian 95% | OVCAR-3 ovarian 98.4% | NCI/ADR-RES ovarian 85.7% | T-47D breast 71.9%

O=C(CC(C(=O)c1ccccc1)N1CCOCC1)c1ccccc1 (centres undefined)
inactive: RPMI-8226 leukemia 40.5% | OVCAR-8 ovarian 97.3% | OVCAR-5 ovarian 95.5% | OVCAR-4 ovarian 106% | SK-OV-3 ovarian 98.3% | IGROV1 ovarian 106% | HS 578T breast 99% | NCI/ADR-RES ovarian 98% | T-47D breast 72.1%

COc1ccc2nc3cc(Cl)ccc3c(NCCNCC(C)O)c2c1 (centres undefined)
inactive: RPMI-8226 leukemia 19.8% | OVCAR-8 ovarian 17.1% | OVCAR-5 ovarian 24.6% | OVCAR-4 ovarian 37% | SK-OV-3 ovarian 37.5% | IGROV1 ovarian 26.2% | HS 578T breast 67.2% | NCI/ADR-RES ovarian 51.9% | T-47D breast 25.9%

COc1cc(Nc2ccnc(NCCCNc3ccnc4cc(Cl)ccc34)n2)cc(OC)c1
active: RPMI-8226 leukemia -45.3% | OVCAR-8 ovarian 3.57% | OVCAR-4 ovarian 2.29% | HS 578T breast -53.1% | T-47D breast -63.1%
inactive: OVCAR-5 ovarian 44.7% | SK-OV-3 ovarian 14.7% | IGROV1 ovarian 27.2% | NCI/ADR-RES ovarian 50.7%

Clc1cc2c(c(CSc3nc4ccccc4n4cccc34)c1)OCOC2
inactive: RPMI-8226 leukemia 49% | OVCAR-8 ovarian 59.3% | OVCAR-5 ovarian 87.2% | SK-OV-3 ovarian 74.9% | OVCAR-3 ovarian 72.2% | HS 578T breast 91.8% | NCI/ADR-RES ovarian 89.5%
active: OVCAR-4 ovarian 3.98% | T-47D breast 2.37%

CCCN(CCC)CCC(O)c1cc2c(c3ccccc13)CCCC2 (centres undefined)
inactive: RPMI-8226 leukemia 86.1% | OVCAR-8 ovarian 102% | OVCAR-5 ovarian 84.9% | OVCAR-4 ovarian 103% | SK-OV-3 ovarian 90.1% | IGROV1 ovarian 77.8% | HS 578T breast 88% | NCI/ADR-RES ovarian 83.3% | T-47D breast 68.9%

CCN1Cc2c(/C=C/c3ccccc3)nc3ccc(OC)cc3c2N(c2cccc(Cl)c2)C1
inactive: OVCAR-8 ovarian 89.4% | OVCAR-5 ovarian 95.4% | OVCAR-4 ovarian 67.5% | SK-OV-3 ovarian 77.3% | OVCAR-3 ovarian 74.7% | HS 578T breast 105% | NCI/ADR-RES ovarian 77.4% | T-47D breast 55.1%
active: RPMI-8226 leukemia -1.25%

Cc1ccc(NC(=O)Nc2nc3ccccc3s2)cc1NC(=O)Nc1nc2ccccc2s1
inactive: RPMI-8226 leukemia 42.8% | OVCAR-8 ovarian 50.4% | OVCAR-5 ovarian 104% | OVCAR-4 ovarian 82.3% | SK-OV-3 ovarian 95.8% | IGROV1 ovarian 53.6% | HS 578T breast 77.3% | NCI/ADR-RES ovarian 91.7% | T-47D breast 80.6%

CCOC(=O)N1C=CC2C=CC1C1C=CC=CC2N1C(=O)OCC (centres undefined)
inactive: RPMI-8226 leukemia 89.5% | OVCAR-8 ovarian 96.5% | OVCAR-5 ovarian 95% | OVCAR-4 ovarian 97.8% | SK-OV-3 ovarian 97% | IGROV1 ovarian 97.8% | HS 578T breast 87.5% | NCI/ADR-RES ovarian 95.3% | T-47D breast 98.9%

N=C(N)c1ccc(-c2ccc(-c3cccs3)s2)s1
inactive: SK-OV-3 ovarian 74.2% | T-47D breast 70.2%
active: RPMI-8226 leukemia -46.6% | OVCAR-8 ovarian -47.2% | OVCAR-5 ovarian 0.532% | OVCAR-4 ovarian -64.1% | IGROV1 ovarian 3.96% | HS 578T breast -27.1% | NCI/ADR-RES ovarian -29.3%

COc1cc(-c2cc(C(=O)N3CCN(C(=O)c4ccccc4NCc4ccco4)CC3)nc3cc(-c4ccccc4)nn23)cc(OC)c1OC
active: NCI/ADR-RES ovarian 6.24%
inactive: RPMI-8226 leukemia 21.3% | OVCAR-8 ovarian 39.5% | OVCAR-5 ovarian 64.1% | OVCAR-4 ovarian 68.6% | SK-OV-3 ovarian 27.3% | IGROV1 ovarian 23% | HS 578T breast 36.5% | T-47D breast 50.9%

N#Cc1ncc(-c2ccc(C(F)(F)F)cc2)c(NCc2cc(C(F)(F)F)cc(C(F)(F)F)c2)n1
inactive: OVCAR-8 ovarian 30.6% | OVCAR-5 ovarian 57.3% | OVCAR-4 ovarian 21% | SK-OV-3 ovarian 62.6% | IGROV1 ovarian 40.6% | HS 578T breast 36% | NCI/ADR-RES ovarian 25.5%
active: RPMI-8226 leukemia -19.6% | T-47D breast 9.88%

CCN(CC)CCSCCCNc1c2ccc(Cl)cc2nc2ccc(OC)cc12
active: RPMI-8226 leukemia -22.9% | OVCAR-8 ovarian -29.3% | OVCAR-5 ovarian -16.7% | OVCAR-4 ovarian -34.1% | SK-OV-3 ovarian -1.76% | IGROV1 ovarian -18.7% | HS 578T breast 6.72% | NCI/ADR-RES ovarian 1.58% | T-47D breast -32.8%

COc1cc2c(cc1OC)N(CCO)C1=C(C(=O)OC1)C2c1ccc(Cl)c(Cl)c1 (centres undefined)
inactive: RPMI-8226 leukemia 92.1% | OVCAR-8 ovarian 103% | OVCAR-5 ovarian 111% | OVCAR-4 ovarian 104% | SK-OV-3 ovarian 106% | IGROV1 ovarian 110% | HS 578T breast 103% | NCI/ADR-RES ovarian 104% | T-47D breast 88.3%

Nc1ccn(C2CC(O)C(CO)O2)c(=O)n1 (centres undefined)
inactive: RPMI-8226 leukemia 112% | OVCAR-8 ovarian 106% | OVCAR-5 ovarian 92.4% | OVCAR-4 ovarian 114% | SK-OV-3 ovarian 105% | OVCAR-3 ovarian 123% | HS 578T breast 111% | NCI/ADR-RES ovarian 102% | T-47D breast 103%

CCC(=O)N1C/C(=C/c2ccc(OC)cc2)C(=O)/C(=C/c2ccc(OC)cc2)C1
inactive: OVCAR-8 ovarian 10.7% | OVCAR-5 ovarian 96.1% | OVCAR-4 ovarian 58.3% | SK-OV-3 ovarian 40.8% | IGROV1 ovarian 41.8% | NCI/ADR-RES ovarian 25% | T-47D breast 57%
active: RPMI-8226 leukemia -15.8% | HS 578T breast 9.81%

O=C(Nc1cccc(-n2cc(-c3ccncc3)c(-c3ccc(O)c(Cl)c3)n2)c1)Nc1ccc(Cl)c(Cl)c1
active: RPMI-8226 leukemia -30.8% | OVCAR-8 ovarian -24.9% | IGROV1 ovarian -0.387% | HS 578T breast -0.243% | T-47D breast -3.41%
inactive: OVCAR-5 ovarian 31.4% | OVCAR-4 ovarian 13.8% | SK-OV-3 ovarian 19% | NCI/ADR-RES ovarian 17.9%

COc1ccc(-c2cc(/C=C3\C(=O)Nc4ccc(OC)cc43)[nH]n2)cc1
inactive: RPMI-8226 leukemia 20.6% | OVCAR-8 ovarian 48.8% | OVCAR-5 ovarian 82.5% | OVCAR-4 ovarian 79.8% | SK-OV-3 ovarian 33.6% | IGROV1 ovarian 31.8% | HS 578T breast 14% | NCI/ADR-RES ovarian 21.7% | T-47D breast 47.3%
